Test results: article PMC3218832

Columns and labels:
Experiment in all cases: protein binding microarray; high values mean tight binding
Conditions in all cases: dsDNA, one strand shown
[1] = target: RELARELA (p65 homodimer) (Homo sapiens, UniProt Q04206 1-307)
[2] = target: p50p50 homodimer (Homo sapiens, UniProt P19838 7-356)
[3] = target: T1, p52p52 homodimer (Homo sapiens, UniProt Q00653 4-332)
T1 sequence: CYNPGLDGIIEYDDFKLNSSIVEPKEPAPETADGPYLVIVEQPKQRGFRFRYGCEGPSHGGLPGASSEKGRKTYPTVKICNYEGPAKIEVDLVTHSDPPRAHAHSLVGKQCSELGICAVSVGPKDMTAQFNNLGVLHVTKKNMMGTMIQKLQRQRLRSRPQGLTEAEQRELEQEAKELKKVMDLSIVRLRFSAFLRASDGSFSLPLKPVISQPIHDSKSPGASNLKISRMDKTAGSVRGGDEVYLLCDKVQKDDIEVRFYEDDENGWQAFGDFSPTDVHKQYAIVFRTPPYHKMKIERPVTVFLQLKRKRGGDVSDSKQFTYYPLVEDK

[4] = target: RELA (p65) subunit of heterodimer;p50 subunit (Homo sapiens;Homo sapiens, UniProt Q04206;P19838 1-307;7-356)
RELA (p65) subunit of heterodimer;p50 subunit, sequence (Q04206 1-307, chain 1 of 2): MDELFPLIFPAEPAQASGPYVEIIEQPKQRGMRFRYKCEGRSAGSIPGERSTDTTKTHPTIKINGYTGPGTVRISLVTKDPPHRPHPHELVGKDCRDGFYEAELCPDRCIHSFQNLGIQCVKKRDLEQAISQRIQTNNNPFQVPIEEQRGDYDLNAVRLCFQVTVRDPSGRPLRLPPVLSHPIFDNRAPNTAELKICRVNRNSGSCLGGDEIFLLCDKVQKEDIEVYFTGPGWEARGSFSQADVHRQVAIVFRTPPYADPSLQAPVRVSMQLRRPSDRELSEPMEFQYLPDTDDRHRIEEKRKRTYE
RELA (p65) subunit of heterodimer;p50 subunit, sequence (P19838 7-356, chain 2 of 2): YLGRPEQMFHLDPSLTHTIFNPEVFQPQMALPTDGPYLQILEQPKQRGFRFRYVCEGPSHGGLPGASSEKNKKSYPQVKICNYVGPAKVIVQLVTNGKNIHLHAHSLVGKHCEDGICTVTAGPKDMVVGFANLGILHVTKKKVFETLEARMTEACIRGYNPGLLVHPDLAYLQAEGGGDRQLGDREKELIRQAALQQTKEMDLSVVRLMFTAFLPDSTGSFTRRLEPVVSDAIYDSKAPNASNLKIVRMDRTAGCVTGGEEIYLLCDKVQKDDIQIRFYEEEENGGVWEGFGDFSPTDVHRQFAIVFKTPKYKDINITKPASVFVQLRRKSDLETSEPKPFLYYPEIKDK

[5] = target: RELA (p65) subunit of heterodimer;p52 subunit (Homo sapiens;Homo sapiens, UniProt Q04206;Q00653 1-307;4-332)
[6] = target: RELB subunit;p50 subunit (Homo sapiens;Homo sapiens, UniProt Q01201;P19838 120-401;7-356)
[7] = target: T2, RELB subunit;p52 subunit (Homo sapiens;Homo sapiens, UniProt Q01201;Q00653 120-401;4-332)
T2 sequence 1: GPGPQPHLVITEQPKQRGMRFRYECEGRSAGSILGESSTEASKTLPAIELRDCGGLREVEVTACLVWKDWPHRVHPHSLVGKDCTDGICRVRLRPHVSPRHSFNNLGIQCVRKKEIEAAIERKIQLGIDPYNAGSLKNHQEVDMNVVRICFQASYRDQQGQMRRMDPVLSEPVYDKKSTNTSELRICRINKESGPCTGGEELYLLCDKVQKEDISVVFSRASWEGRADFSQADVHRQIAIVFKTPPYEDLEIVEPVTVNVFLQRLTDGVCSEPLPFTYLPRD
T2 sequence 2: T1 sequence

[8] = target: C-Rel subunit;p50 subunit (Homo sapiens;Homo sapiens, UniProt Q04864;P19838 1-285;7-356)
[9] = target: T3, C-Rel subunit;p52 subunit (Homo sapiens;Homo sapiens, UniProt Q04864;Q00653 1-285;4-332)
T3 sequence 1: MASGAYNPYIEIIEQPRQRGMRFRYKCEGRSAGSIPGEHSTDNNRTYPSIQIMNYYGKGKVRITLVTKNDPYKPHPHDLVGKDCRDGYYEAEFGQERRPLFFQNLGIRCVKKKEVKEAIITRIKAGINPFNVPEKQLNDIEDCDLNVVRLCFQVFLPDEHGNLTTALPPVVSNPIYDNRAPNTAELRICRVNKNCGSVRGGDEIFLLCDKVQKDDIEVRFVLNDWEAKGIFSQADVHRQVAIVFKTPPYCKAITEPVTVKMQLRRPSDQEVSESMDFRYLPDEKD
T3 sequence 2: T1 sequence

RELARELA (p65 homodimer), sequence (Q04206 1-307): as the sequence (Q04206 1-307, chain 1 of 2) above
p50p50 homodimer, sequence (P19838 7-356): as the sequence (P19838 7-356, chain 2 of 2) above

Row | Sequence | binding signal [1] [z-score] | binding signal [2] [z-score] | binding signal [3] [z-score] | binding signal [4] [z-score] | binding signal [5] [z-score] | binding signal [6] [z-score] | binding signal [7] [z-score] | binding signal [8] [z-score] | binding signal [9] [z-score]
1 | GGAAAGTTCCC | 2.6 | 0.736 | 0.736 | 1.29 | 1.02 | 0.762 | 0.686 | 0.966 | 0.929
2 | GGGATGGCCCC | -0.135 | 0.31 | 1.6 | 0.79 | 1.15 | 0.678 | 0.614 | 0.492 | 0.746
3 | CAAAGAACCCT | -0.87 | -0.409 | -0.354 | -0.631 | -0.614 | -0.682 | -0.58 | -0.78 | -0.544
4 | AGAGTGTCCCT | 0.267 | 0.607 | 0.823 | 0.527 | 0.604 | 0.851 | 1.25 | 0.738 | 0.669
5 | AAAGGACTCCT | -0.688 | -1.11 | -0.681 | -0.94 | -0.976 | -1.07 | -0.964 | -1.03 | -0.758
6 | AAGGGGGCCCC | -0.0322 | 0.728 | 0.786 | 0.441 | 0.981 | 0.694 | 1.04 | 0.532 | 0.709
7 | AAGGTTATCCC | -0.0178 | -0.0329 | 0.0211 | -0.139 | -0.074 | -0.236 | -0.173 | -0.0847 | -0.165
8 | GGATATCTCCC | 0.156 | 0.192 | 0.0332 | 0.149 | 0.0232 | 0.028 | -0.143 | -0.122 | -0.036
9 | GGGATCGTCCT | 0.173 | -0.724 | 0.0256 | -0.544 | -0.296 | -0.598 | -0.614 | -0.493 | -0.166
10 | CGAGAATCCCT | -0.154 | 0.393 | 0.327 | 0.25 | 0.284 | 0.305 | 0.573 | 0.277 | 0.32
11 | AAAGTGCCCCC | 0.331 | 1.09 | 0.518 | 0.793 | 0.904 | 0.839 | 1.17 | 0.964 | 0.619
12 | GAAGGCCCCCC | -1.44 | 0.635 | 0.244 | 0.456 | 0.62 | 0.366 | 0.671 | 0.408 | 0.0615
13 | AAAAGAATCCC | 0.306 | 0.444 | 0.44 | 0.389 | 0.575 | 0.356 | 0.317 | 0.495 | 0.359
14 | GAGAAGATCCC | -0.164 | -0.0695 | -0.271 | -0.131 | -0.161 | -0.259 | -0.387 | -0.311 | -0.307
15 | CAAGACGCCCT | -0.812 | -2.01 | -0.745 | -0.983 | -0.966 | -1.04 | -0.904 | -1.34 | -0.839
